LASV entry inh: blocks Lassa virus binding to or entry into cells. Lassa virus pseudotype entry inhibition, cell reporter. Potency, µM (highest dose often 37.9 µM), for inactives: at the top dose activity change, negative = inhibition, most hits filed as inhibitors. 300,000 tested, 1.2% active; calls by dose curve; tested in HEK293 cells; note: potency is the fitted concentration of half-maximal effect; % is set by controls: 0 for no effect and ±100 for the full control effect; nearly all actives have a fitted effect of over 50% in size
CHX counter: affects cycloheximide protein synthesis inhibition readout, counter-screen. 300,000 tested, 12% active. AID 2314. max response, %. cell reporter, cycloheximide protein synthesis inhibition counterscreen; in the data active = max response mostly above about 13%, no sharp cut-off; inactive = mostly below about 14%; note: read at 38.3 µM for the half of the compounds with a filed dose; 0% is about no effect
MARV entry inh: inhibitors of Marburg virus binding or cell entry. Marburg virus pseudotyped entry inhibition, cell reporter. Potency, µM (highest dose often 37.8 µM), inactives show at the top dose activity change, negative = inhibition, usual class: inhibitors. 300,000 tested, 1.8% active. AID 540276; calls by dose curve; tested in HEK293 cells; note: potency is the fitted concentration of half-maximal effect; % is set by controls: 0 for no effect and ±100 for the full control effect
Shiga toxin inh: blocks Shiga toxin action in Vero cells; Vero cells, Shiga toxin protein synthesis inhibition reporter; inhibition, % at 38.7 µM; 290,000 tested, 9.2% active; in the data active = inhibition mostly above about 28%, no sharp cut-off; inactive = mostly below about 43%; note: 0% is about no effect
Numbers without * were called inactive; [ ] = dose if it differs, or a comment. This is a sample that favours compounds with a hit; in the whole collection about 12% have one here.

Results for Cc1cc(OCc2ccc(C(=O)n3cccn3)o2)ccc1Cl ?
LASV entry inh: 2%; CHX counter: 30*; MARV entry inh: 3%; Shiga toxin inh: 65*

What do the screens show for `O=C(/C=N/NC(=O)c1ccccc1Br)c1ccccc1`?
LASV entry inh: 4%[46.1 µM]; CHX counter: 46*; MARV entry inh: -7%[46.1 µM]; Shiga toxin inh: 81*

What do the screens show for `COc1ccc(NS(=O)(=O)c2cc(N)ccc2N2CCOCC2)cc1`?
LASV entry inh: inconclusive; CHX counter: -7; MARV entry inh: 13%[46.1 µM]; Shiga toxin inh: -4

Results for Cc1cccc(Nc2c3c(nc4ccccc24)CCC3)c1 ?
LASV entry inh: inconclusive; CHX counter: -2; MARV entry inh: 11µM*; Shiga toxin inh: -6

Results for COc1ccc(C2/C(=C(/O)c3ccc4c(c3)CC(C)O4)C(=O)C(=O)N2CCCN2CCOCC2)cc1 (stereo not given) ?
LASV entry inh: inconclusive; CHX counter: 19*; MARV entry inh: 3%[46.1 µM]; Shiga toxin inh: -1

What do the screens show for `CN1CCc2nc(SCC(=O)OC(C)(C)C)c(C#N)cc2C1`?
LASV entry inh: 2%; CHX counter: 35*; MARV entry inh: inconclusive; Shiga toxin inh: 79*

How did O=C(CSc1ncnc2c1cnn2-c1ccccc1)Nc1ccccc1 do in these assays?
LASV entry inh: -25%; CHX counter: -3; MARV entry inh: inconclusive; Shiga toxin inh: -6

How did Cc1ccc(SCC(=O)Nc2ccc(F)cc2[N+](=O)[O-])cc1C do in these assays?
LASV entry inh: inconclusive; CHX counter: -2; MARV entry inh: -3%; Shiga toxin inh: 12

Results for C=CCc1c(C)nc(SCc2ccccc2)[nH]c1=O ?
LASV entry inh: 11%; CHX counter: 16*; MARV entry inh: inconclusive; Shiga toxin inh: 18

Results for CCOc1ccc(S(=O)(=O)Nc2cc(SCC(=O)O)c(O)c3ccccc23)cc1 ?
CHX counter: 15; Shiga toxin inh: 6

What do the screens show for `CCOc1cccc(/C=C/c2ccc3cccc(O)c3n2)c1OC`?
LASV entry inh: inconclusive; CHX counter: 52*; MARV entry inh: inconclusive; Shiga toxin inh: 93*

Results for Cc1cc(C)n(C(=O)c2cc([N+](=O)[O-])cc([N+](=O)[O-])c2)n1 ?
CHX counter: -4; Shiga toxin inh: 13

Results for O=C(CN1CCN(Cc2ccc(Cl)cc2)CC1)N1CCc2ccccc21 ?
LASV entry inh: -2%; CHX counter: -6; MARV entry inh: -1%[46.1 µM]; Shiga toxin inh: -6

How did CCc1ccc(C(=O)c2cn(CC(=O)NCCc3ccc(OC)c(OC)c3)c3nc(C)ccc3c2=O)cc1 do in these assays?
LASV entry inh: 3%[46.1 µM]

What do the screens show for `CN(Cc1nc2ccccc2c(=O)[nH]1)C(=O)c1cccc(S(=O)(=O)N2CCc3ccccc32)c1`?
LASV entry inh: 4µM*; MARV entry inh: inconclusive

Results for S=C(Nc1ccc2c(c1)OCO2)Nc1ccccc1Cl ?
CHX counter: 24*; MARV entry inh: -3%; Shiga toxin inh: 35*

Results for Cc1nnc(SCC(=O)N(C2CCCCC2)C2CCS(=O)(=O)C2)n1N (stereo not given) ?
LASV entry inh: 19%; MARV entry inh: -3%[46.1 µM]

How did CC(C)c1nc(C#N)c(NN)o1 do in these assays?
CHX counter: 49*; Shiga toxin inh: 116*

What do the screens show for `COc1ccc(C(=O)NC(=S)NCc2ccco2)cc1Br`?
LASV entry inh: 2%; CHX counter: 9; MARV entry inh: 12%; Shiga toxin inh: 9

Results for CCN1CCN(CC(=O)Nc2c(OC)cccc2OC)CC1 ?
LASV entry inh: inconclusive; CHX counter: -3; MARV entry inh: 4%; Shiga toxin inh: -4

What do the screens show for `O=C(O)c1ccc(-c2nc(-c3ccccc3)cs2)cc1`?
LASV entry inh: -9%[46.1 µM]; CHX counter: 37*; MARV entry inh: 14%[46.1 µM]; Shiga toxin inh: 41*

Results for CCCCn1c(O)c(/C=C/C=C/C=Nc2ccccc2)sc1=S ?
LASV entry inh: 7%; CHX counter: 11; MARV entry inh: -22%[46.1 µM]; Shiga toxin inh: 48

What do the screens show for `CC1CN(c2ccc([N+](=O)[O-])cc2F)CCN1C(=O)c1ccco1` (stereo not given)?
LASV entry inh: -13%; CHX counter: -1; MARV entry inh: inconclusive; Shiga toxin inh: -18

What do the screens show for `COc1ccc(/C(C)=N/Nc2nc(C)c(C(C)=O)s2)cc1`?
CHX counter: 12*; Shiga toxin inh: 65*

What do the screens show for `CCN(CCCCCN(C)C)Cc1cc2ccccc2o1`?
LASV entry inh: inconclusive; CHX counter: 3; MARV entry inh: 10µM*; Shiga toxin inh: 8

What do the screens show for `CCOc1ccc(CSC2=NCCN2)cc1[N+](=O)[O-]`?
LASV entry inh: inconclusive; CHX counter: -1; MARV entry inh: 4µM*; Shiga toxin inh: 0

How did O=[N+]([O-])c1ccc(/C=N/NC(=S)Nc2ccccc2C(F)(F)F)o1 do in these assays?
LASV entry inh: -4%; CHX counter: -6; MARV entry inh: inconclusive; Shiga toxin inh: -8

How did CC(C)(C)c1csc(NC(=O)c2ccccc2O)n1 do in these assays?
LASV entry inh: inconclusive; CHX counter: 32*; MARV entry inh: 11µM*; Shiga toxin inh: 39*

What do the screens show for `COc1ccc(Cn2ccc3nc(C)c(C(=O)N4CCN(c5cc(C)ccc5C)CC4)cc3c2=O)cc1`?
LASV entry inh: -20%[46.1 µM]

What do the screens show for `O=C(c1ccccc1-c1nc(-c2ccc(Cl)cc2)no1)N1CCCC1`?
LASV entry inh: -24%; CHX counter: 45*; MARV entry inh: inconclusive; Shiga toxin inh: 74*

What do the screens show for `COc1ccc(Nc2ncnc3onc(-c4ccc(Cl)cc4)c23)cc1Cl`?
LASV entry inh: 13µM*; MARV entry inh: 7.1µM*

How did Cc1ccc(S(=O)(=O)N/N=c2\oc3ccccc3cc2C(=O)Nc2cccc(C)c2)cc1 do in these assays?
LASV entry inh: 10%; CHX counter: 62*; MARV entry inh: 5%; Shiga toxin inh: 71*

How did CCOC(=O)c1cn[nH]c1NC(=S)Nc1ccc(OC)cc1 do in these assays?
LASV entry inh: inconclusive; CHX counter: 17; MARV entry inh: inconclusive; Shiga toxin inh: 1

Results for N#Cc1ccccc1NC(=O)CN(Cc1ccccc1)Cc1ccccc1 ?
LASV entry inh: inconclusive; CHX counter: -3; MARV entry inh: inconclusive; Shiga toxin inh: -4

How did CCOc1ccccc1NC(=O)CSc1nc2cc(O)ccc2c(=O)n1-c1ccc(OC)c(OC)c1 do in these assays?
CHX counter: 5; Shiga toxin inh: -8

Results for COc1ccc(C(=O)NNC(=O)C2(C)CC2(Br)Br)cc1 (stereo not given) ?
CHX counter: 26*; Shiga toxin inh: 35*

Results for Cc1ccc(/C=N/n2c(COc3ccccc3)n[nH]c2=S)cc1 ?
CHX counter: -2; Shiga toxin inh: -4

How did CCCCc1nc(S(=O)(=O)c2ccc(Cl)cc2)c(N2CCOCC2)o1 do in these assays?
LASV entry inh: 10%; CHX counter: 27*; MARV entry inh: -11%; Shiga toxin inh: 34*

What do the screens show for `COc1ccc(CC(=O)Nc2cccc(-c3nnc(-c4cccc(C)c4)o3)c2)cc1OC`?
LASV entry inh: inconclusive; CHX counter: 46*; MARV entry inh: inconclusive; Shiga toxin inh: 52*

Screening results: PubChem, National Center for Advancing Translational Sciences (NCATS)
